Unmarked numbers belong to inactive results. Records with an inconclusive call do not appear. Calls of active or inactive are those of the source. Calls follow the shape of the dose curve; as a rule, active = well fitted curve in the direction sought with a large enough effect; inconclusive = small, poorly fitted or top-dose-only effect, or another doubt; inactive = no such curve, though single readings can be large; an effect the other way counts as inactive or inconclusive.
molecular target: Cytochrome P450 3A4 (Homo sapiens) (UniProt P08684); assay: qHTS Assay for Activators of Cytochrome P450 3A4 (AID 885); conditions: recombinant CYP3A4, Luciferin-PPXE luminescence, 60 min; series mostly up to 57.1 µM; activity change, positive = activation: at the top concentration; also: nearly all actives have a fitted effect of over 65% in size
How it was run: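 Activators are scored by enhanced luminescence from CYP3A4 conversion of luciferin-PPXE (25uM, equal to KM) to luciferin, after 60 min at RT with an NADPH-regenerating system.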

Cytochrome P450 3A4 (Homo sapiens), sequence (P08684 whole entry, looked up): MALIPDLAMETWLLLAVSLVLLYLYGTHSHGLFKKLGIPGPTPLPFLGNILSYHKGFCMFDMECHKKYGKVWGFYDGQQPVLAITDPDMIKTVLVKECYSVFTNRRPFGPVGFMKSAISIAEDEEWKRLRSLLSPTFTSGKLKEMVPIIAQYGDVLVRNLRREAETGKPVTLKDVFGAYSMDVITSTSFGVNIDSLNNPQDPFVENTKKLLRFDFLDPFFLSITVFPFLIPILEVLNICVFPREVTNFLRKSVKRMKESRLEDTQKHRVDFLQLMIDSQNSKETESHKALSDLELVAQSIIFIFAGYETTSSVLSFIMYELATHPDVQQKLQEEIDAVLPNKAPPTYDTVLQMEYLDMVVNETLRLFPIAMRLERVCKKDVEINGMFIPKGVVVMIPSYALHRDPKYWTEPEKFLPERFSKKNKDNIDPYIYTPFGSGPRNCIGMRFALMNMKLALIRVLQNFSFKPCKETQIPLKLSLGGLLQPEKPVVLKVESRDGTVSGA

Row | Compound | activity change, positive = activation
1 | Cc1c(-c2ccccc2)oc2c(C(=O)OCCN3CCCCC3)cccc2c1=O | -54.5% [at 25.6 µM]
2 | CC[C@H](c1ccc(O)cc1)[C@@H](CC)c1ccc(O)cc1 | -82.5% [at 25.6 µM]
3 | CCOC(=O)c1ccc(N)cc1 | -42.7%
4 | CCN(CC)CCOC(=O)C(Cc1cccc2ccccc12)CC1CCCO1 (stereo unspecified) | -81.8%
5 | CCN(CC)CCNc1ccc(CO)c2sc3ccccc3c(=O)c12 | -35% [at 25.6 µM]
6 | Nc1ccc(S(=O)(=O)Nc2cnc3ccccc3n2)cc1 | -32.5%
7 | O=C1C(CCS(=O)c2ccccc2)C(=O)N(c2ccccc2)N1c1ccccc1 (stereo unspecified) | -63.5%
8 | Cc1cc(-c2ccccc2)nnc1NCCN1CCOCC1 | -51.8%

molecular target: Cytochrome P450 2D6 (Homo sapiens) (UniProt P10635); assay: qHTS Assay for Inhibitors and Substrates of Cytochrome P450 2D6 (AID 891); conditions: recombinant CYP2D6, luciferin-ME EGE luminescence; also: potency is read from the fitted curve at half-maximal effect; nearly all actives have a fitted effect of over 60% in size
How it was run: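 Luminescent read-out of luciferin formed by 5 nM human CYP2D6 demethylating 30 uM Luciferin-ME EGE (Km level) over 60 min at room temperature after NADPH regeneration addition. Data normalized to full inhibition by 1.43 uM quinidine.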

Cytochrome P450 2D6 (Homo sapiens), sequence (P10635 whole entry, looked up): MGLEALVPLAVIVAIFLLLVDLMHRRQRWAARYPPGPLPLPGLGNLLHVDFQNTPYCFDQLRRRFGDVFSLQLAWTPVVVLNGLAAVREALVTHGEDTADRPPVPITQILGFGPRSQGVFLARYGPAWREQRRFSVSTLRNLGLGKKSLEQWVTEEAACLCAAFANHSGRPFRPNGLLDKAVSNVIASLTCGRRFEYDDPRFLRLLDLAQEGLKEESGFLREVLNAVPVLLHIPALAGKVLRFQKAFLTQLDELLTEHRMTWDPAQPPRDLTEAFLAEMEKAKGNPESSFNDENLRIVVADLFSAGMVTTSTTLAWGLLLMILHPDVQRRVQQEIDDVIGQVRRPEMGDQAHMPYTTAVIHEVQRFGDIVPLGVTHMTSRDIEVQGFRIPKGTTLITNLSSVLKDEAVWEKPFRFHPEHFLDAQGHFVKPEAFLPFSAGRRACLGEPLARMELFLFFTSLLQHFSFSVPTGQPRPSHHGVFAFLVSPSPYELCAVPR

Row | Compound | Potency
9 | Cc1c(-c2ccccc2)oc2c(C(=O)OCCN3CCCCC3)cccc2c1=O | 7.94 µM (active)
10 | CCc1cc(Cl)c(OC)c(C(=O)NC[C@@H]2CCCN2CC)c1O | 0.0501 µM (active)
11 | CCN(CC)CCNc1ccc(CO)c2sc3ccccc3c(=O)c12 | 5.01 µM (active)
12 | CCCCc1cc2ccccc2c(OCCN(C)C)n1 | 2 µM (active)

system: not listed separately; assay: Confirmation and Secondary Assay for Modulators of Hemoglobin Beta Chain Splicing at IVS2 654 locus (AID 910); conditions: HeLa EGFP-654 splicing reporter, GFP fluorescence, 48 h; series mostly up to 46.1 µM; activation (splicing correction): at the top concentration;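 also: HeLa cells stably carrying EGFP split by mutant beta-globin IVS2-654 intron; per-well total GFP intensity by laser scanning cytometry after 2-day treatment; % of control where 0% means no effect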
How it was run: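 Readout: per-well total peak green fluorescence (488 nm ex, 500–520 nm em) from objects 5–250 µm, reflecting correct splicing of an EGFP-654 reporter. Compounds were applied for 2 days at 37 °C to overnight-plated HeLa EGFP-654 cells; controls were DMSO and 500 nM IVS2-654 PNA.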

Row | Compound | activation (splicing correction) | outcome
13 | COc1ccc(C(=O)c2ccccc2O)c(O)c1 | 1.9% | 
14 | CCCCCCCCNC(C)C(O)c1ccc(SC(C)C)cc1 (stereo unspecified) | -6.43% | 
15 | CCN(CC)CCNC(=O)COc1ccc(OC)cc1 | 9.9% | 
16 | OCCOCCN1CCN(C2=Nc3ccccc3Sc3ccccc32)CC1 | 1.29% [at 38.3 µM] | 
17 | Cc1ccccc1OCC(O)CO (stereo unspecified) | -1.51% | 
18 | CCN(CC)CCNC(=O)c1cc(Br)c(N)cc1OC | -2.72% | 
19 | COC(=O)C(c1ccccc1Cl)N1CCc2sccc2C1 (stereo unspecified) | -0.359% | 
20 | CNCCc1ccccn1 | 0.151% [at 38.3 µM] | 
21 | CCOC(=O)c1ccc(N)cc1 | 6.13% | 
22 | CN(C)CCOC(c1ccc(Cl)cc1)c1ccccn1 (stereo unspecified) | 1.96% | 
23 | CCC(Cc1c(I)cc(I)c(N)c1I)C(=O)O (stereo unspecified) | -3.98% | 
24 | CCCCC(CC)CN1CN(CC(CC)CCCC)CC(C)(N)C1 (stereo unspecified) | -1.21% | 
25 | O=C(O)CCC(=O)Nc1ccc(S(=O)(=O)Nc2nccs2)cc1 | 5.97% | 
26 | CN1CCC(OC(c2ccccc2)c2ccccc2)CC1 | 2.02% | 
27 | CC(C)NCC(O)c1ccc2ccccc2c1 (stereo unspecified) | 6.92% | 
28 | CCN(CC)CCOC(=O)C(Cc1cccc2ccccc12)CC1CCCO1 (stereo unspecified) | -4.88% | 
29 | C[N+]12CCC(CC1)C(OC(=O)C(O)(c1ccccc1)c1ccccc1)C2 (stereo unspecified) | 1.88% | 

Row | Compound | activation (splicing correction) | outcome
30 | c1ccc(CC2=NCCN2)cc1 | 5.02% | 
31 | CN(C)CCOC(=O)C(c1ccccc1)C1(O)CCCC1 (stereo unspecified) | 5.37% | 
32 | CC(C(=O)O)c1cccc(Oc2ccccc2)c1 (stereo unspecified) | 12.8% | 
33 | COc1cc(NS(=O)(=O)c2ccc(N)cc2)ncn1 | -1.55% | 
34 | CCN(CC)CCNc1ccc(CO)c2sc3ccccc3c(=O)c12 | 8.1% | 
35 | CCCCCN=C(N)N/N=C/c1c[nH]c2ccc(OC)cc12 |  | inactive
36 | CCN1CCCC(OC(=O)C(c2ccccc2)c2ccccc2)C1 (stereo unspecified) | -2.4% | 
37 | O=C(O)CCNC(=O)c1ccccc1 | 8.43% | 
38 | Nc1ccc(C(=O)NCC(=O)O)cc1 | 9.2% | 
39 | CC(=O)Nc1ccc(S(=O)(=O)Nc2ccc([N+](=O)[O-])cc2)cc1 | -0.891% | 
40 | Nc1ccc(S(=O)(=O)Nc2cnc3ccccc3n2)cc1 | 0.463% [at 38.3 µM] | 
41 | O=C1C(CCS(=O)c2ccccc2)C(=O)N(c2ccccc2)N1c1ccccc1 (stereo unspecified) | 0.942% | 
42 | Cc1cc(C)cc(OCC2CNC(=O)O2)c1 (stereo unspecified) | 3.37% | 
43 | CC(=O)NO | 2.17% | 
44 | CCCc1ncc(C[n+]2ccccc2C)c(N)n1 | 2.45% | 
45 | Cc1cc(-c2ccccc2)nnc1NCCN1CCOCC1 | 1.91% | 
46 | CCOC(=O)[C@H](CCc1ccccc1)N[C@@H](C)C(=O)N1[C@H](C(=O)O)C[C@H]2CCCC[C@@H]21 | 4.83% | 
